From PubChem
Rtt109 HAT inh: blocks Candida albicans Rtt109/Vps75 acetyltransferase activity | purified Rtt109/Vps75, ThioGlo CoA-SH fluorescence, 4 h | AID 540336 | 330,000 compounds, 0.16% hits | inhibition, % at 34.9 µM;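 active means inhibition of at least 50% in every replicate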
HTR2A ag: activates the mouse 5-HT2A serotonin receptor. P35363. CHO-K1 mHTR2A beta-arrestin complementation, luminescence; percent of 30 µM serotonin response. activation, % at 7.6 µM. 360,000 compounds, 0.66% hits. AID 624169;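 active means activation above a run cutoff, the mean activation of all tested compounds plus 3 SD, cut at about 14% in these data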;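 further: 0% = plate median of compound wells and 100% = 30 µM serotonin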
TLR9-MyD88 inh: inhibitors of human TLR9-MyD88 binding; AID 504734; Q9NR96+Q99836; CHO BLA complementation TLR9-MyD88, CCF4 FRET ratio; 340,000 compounds, 0.21% hits; inhibition, % at 4.98 µM;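 active means inhibition above the mean over all tested compounds plus 3 SD, cut at about 21% in these data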;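 further: 0% = DMSO only wells and 100% = clavulanate BLA inhibitor control wells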
NOD2-RIPK2 inh: NOD2-RIPK2 protein interaction inhibition; CHO BLA complementation NOD2-RIPK2, CCF4 ratio; AID 624267; inhibition, % at 4.98 µM; O43353; 360,000 compounds, 0.38% hits; in the data active means inhibition above about 21%;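 further: 0% = vehicle only and 100% = reference blocker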
LANA-H2B inh: blocks KSHV LANA binding to histone H2A/H2B. Q9QR71. inhibition, % (concentration not given with the values). 320,000 compounds, 0.6% hits. cell-free LANA-H2A/H2B peptide, fluorescence polarization. AID 2629; in the data active means inhibition mostly above about 10%, no sharp cut-off; inactive means mostly below about 6.7%
TLR4 MyD88 comp: blocks binding of human TLR4 to MyD88. 200,000 compounds, 0.18% hits. AID 861. inhibition, % at 8.4 µM. HeLa CL3-4 TLR4/MyD88 BLA complementation, FRET ratio; in the data active means inhibition above about 25%;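 further: 0% = vehicle and 100% = reference inhibitor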
Target sequence (O00206 whole entry, looked up): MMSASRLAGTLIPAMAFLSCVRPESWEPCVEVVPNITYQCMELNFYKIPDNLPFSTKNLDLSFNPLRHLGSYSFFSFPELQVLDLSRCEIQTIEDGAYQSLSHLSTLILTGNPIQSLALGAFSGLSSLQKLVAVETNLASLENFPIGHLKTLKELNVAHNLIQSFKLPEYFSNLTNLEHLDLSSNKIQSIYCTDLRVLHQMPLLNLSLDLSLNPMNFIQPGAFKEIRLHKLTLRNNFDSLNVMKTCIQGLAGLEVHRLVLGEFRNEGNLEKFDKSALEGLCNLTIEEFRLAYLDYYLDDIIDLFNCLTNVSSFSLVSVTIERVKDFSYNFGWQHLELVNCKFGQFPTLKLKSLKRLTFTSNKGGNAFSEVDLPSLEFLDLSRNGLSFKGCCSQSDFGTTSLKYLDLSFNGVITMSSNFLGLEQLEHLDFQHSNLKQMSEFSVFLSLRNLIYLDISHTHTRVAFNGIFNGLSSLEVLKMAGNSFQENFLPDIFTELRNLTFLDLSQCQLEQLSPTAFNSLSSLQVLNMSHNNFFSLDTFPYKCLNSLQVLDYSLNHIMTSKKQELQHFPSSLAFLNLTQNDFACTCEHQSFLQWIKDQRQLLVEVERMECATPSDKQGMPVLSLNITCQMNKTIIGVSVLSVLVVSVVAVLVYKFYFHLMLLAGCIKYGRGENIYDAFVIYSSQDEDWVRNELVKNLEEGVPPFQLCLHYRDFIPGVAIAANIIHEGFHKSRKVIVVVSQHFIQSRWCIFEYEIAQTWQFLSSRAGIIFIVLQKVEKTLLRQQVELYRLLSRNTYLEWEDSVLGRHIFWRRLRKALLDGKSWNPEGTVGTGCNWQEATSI
Target sequence (Q99836 whole entry, looked up): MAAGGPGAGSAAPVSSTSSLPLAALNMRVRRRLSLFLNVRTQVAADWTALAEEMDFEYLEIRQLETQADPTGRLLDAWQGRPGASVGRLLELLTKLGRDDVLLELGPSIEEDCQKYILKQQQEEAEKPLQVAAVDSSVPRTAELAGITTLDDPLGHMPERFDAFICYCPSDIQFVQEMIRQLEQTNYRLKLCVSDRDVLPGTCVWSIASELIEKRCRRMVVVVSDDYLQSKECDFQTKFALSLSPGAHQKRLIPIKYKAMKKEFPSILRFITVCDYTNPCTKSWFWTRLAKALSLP
NOD2 RIPK2 conf: NOD2-RIPK2 interaction inhibition confirmed; shares compounds with NOD2-RIPK2 inh; CHO cells, NOD2-RIPK2 BLA complementation, CCF4 FRET; inhibition, % at 4.98 µM; 1,200 compounds, 70% hits; AID 624370;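 active means mean inhibition across replicates above a set limit taken from the earlier primary screen, cut at about 21% in these data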;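 further: 0% = DMSO-only wells and the high end = clavulanate BLA-blocked wells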
BLA counter: NOD2-RIPK2 counterscreen BLA reporter activity | shares compounds with NOD2-RIPK2 inh | CHO BLA reporter, CCF4 FRET ratio | inhibition, % at 4.98 µM | 1,200 compounds, 57% hits | AID 624371;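 active means mean inhibition above the low-control mean inhibition plus three low-control SD, cut at about 11% in these data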;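 further: 0% = DMSO only wells and 100% = clavulanate high control wells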
Numbers without * were called inactive; ? = inconclusive; . = no result shown. The list is not random: actives were taken first. Their share in the collection is about 1.8%.

SMILES	Rtt109 HAT inh	HTR2A ag	TLR9-MyD88 inh	NOD2-RIPK2 inh	LANA-H2B inh	TLR4 MyD88 comp	NOD2 RIPK2 conf	BLA counter
CC(/C=C/c1ccc(N(C)C)cc1)=N/N=C1/NC(=O)CC(C(=O)Nc2ccc(Cl)cc2)S1 (stereo unspecified)	3	5	14	24*	-1	7	19	32*
O=C1OCCN1CC(=O)N1CCc2c([nH]c3ccccc23)C1c1ccccn1 (stereo unspecified)	-5	1	-13	22*	6	-8	-12	-4
O=[N+]([O-])c1ccc(N/N=C/c2ccccc2O)cc1	10	-6	8	27*	-5	.	38*	35*
O=C(CCN1C(=O)C2CC=CCC2C1=O)Nc1ccc(S(=O)(=O)N2CCCCC2)cc1 (stereo unspecified)	-9	-6	1	4	.	.	.	.
O=C(Nc1ccc2oc(-c3ccncc3)nc2c1)c1ccc2c(c1)OCO2	6	0	-1	-8	-1	.	.	.
Cc1cccc(CS(=O)(=O)c2ncc(Cl)c(C(=O)NCc3ccccc3)n2)c1	6	-10	2	57*	-1	.	69*	15*
O=Nc1c(O)n(Cc2ccc(Cl)cc2)c2ccccc12	-5	2	20	22*	2	3	22*	17*
Cc1cccc(C)c1NC(=O)c1nc(S(=O)(=O)Cc2ccccc2)ncc1Cl	?	-9	8	55*	.	.	48*	5
COc1ccc(CCNC(=O)C2CCC(=O)N2Cc2ccccc2Cl)cc1OC (stereo unspecified)	-3	-1	0	-14	0	.	.	.
Cc1c(CCO)c(=O)[nH]n1S(=O)(=O)c1ccccc1	-1	1	11	2	0	-11	.	.
O=C(Nc1ccc(F)cc1)C(c1cccc(F)c1)N1CCN(CC(=O)N2CCCC2)CC1 (stereo unspecified)	.	-2	.	-12	.	.	.	.
CCSc1ccc(-c2cc(NC=O)c3ncc(-c4cccc(C(=O)NCCN(C)C)c4)n3c2)cc1	.	-10	.	23*	.	.	25*	-2
COc1ccc(Cl)cc1NC(=O)CN1CCN(S(=O)(=O)N2CCCCC2)CC1	-6	1	6	-8	-4	.	.	.
COc1ccc(C(=O)/C=C/C(=O)N(CC(=O)NC2CCCCC2)Cc2cccs2)c(O)c1	-4	-10	18	74*	-1	24	85*	17*
OCCCC1CCCN(Cc2cn[nH]c2-c2ccc(F)cc2F)C1 (stereo unspecified)	-2	-7	-1	22*	-1	-12	2	-4
CCOc1ccc(N)c(SSc2cc(OCC)ccc2N)c1	3	-2	-4	-9	0	.	.	.
Cc1cccc(C)c1NC(=O)C(c1ccc(C(F)(F)F)cc1)n1c(=O)c(-c2cc3ccccc3[nH]2)nc2ccccc21 (stereo unspecified)	.	2	.	47*	.	.	45*	69*
CC1OC2CC(=O)OC2C2=C1C(=O)c1c(O)cccc1C2=O (stereo unspecified)	.	-16	.	70*	.	.	77*	-14
CCOC(=O)C(C)N1C(=O)S/C(=C\c2ccc(-c3ccccc3C(=O)O)o2)C1=O (stereo unspecified)	0	-6	-1	23*	-6	.	12	21*
Cc1cccc(OCCCC(=O)NNC(=O)CCN2CCN(c3ccccc3)CC2)c1	9	2	4	-10	-7	.	.	.
COc1ccc(C2C(C(=O)NCCCN3CCOCC3)c3ccccc3C(=O)N2c2ccc(OC)cc2)cc1 (stereo unspecified)	20	1	1	24*	3	-12	4	-3
Cc1cc(C)cc(OCC(=O)OCC(=O)NCc2ccco2)c1	-9	-2	-5	-5	-2	-8	.	.
COc1ccc(OC)c2sc(N(CCCN(C)C)C(=O)CCS(=O)(=O)c3ccccc3)nc12	83*	-3	16	41*	-3	.	54*	5
O=[N+]([O-])c1ccc(NN=Cc2ccc(O)cc2O)nc1	6	-9	5	22*	.	.	8	15*
O=C(NCC[C@H]1CC[C@H](NS(=O)(=O)c2ccccc2F)[C@@H](CO)O1)c1ccc(F)cc1	.	2	.	3	.	.	.	.
SMILES	Rtt109 HAT inh	HTR2A ag	TLR9-MyD88 inh	NOD2-RIPK2 inh	LANA-H2B inh	TLR4 MyD88 comp	NOD2 RIPK2 conf	BLA counter
Cc1ccc(S(=O)(=O)N2CCN(C(=O)CSc3ccc(Cl)cc3)CC2)cc1	9	5	1	4	-5	.	.	.
COc1ccc(CN2CCn3ncc(C(=O)Nc4ccccc4)c3C2=O)cc1	4	1	-1	22*	1	-4	-7	-3
Cc1ccc(N(C(C)C(=O)Nc2c(C)n(C)n(-c3ccccc3)c2=O)S(C)(=O)=O)cc1C (stereo unspecified)	2	2	-10	-1	-1	-11	.	.
Cc1cccc(CS(=O)(=O)c2ncc(Cl)c(C(=O)Nc3c(C)cccc3C)n2)c1	3	-4	8	67*	.	.	47*	-4
O=c1c2ccccc2nc(-c2ccccc2)n1CCN1CCOCC1	1	3	-4	0	4	10	.	.
COc1cc(N2C(=O)C=CC2=O)c(OC)cc1Cl	-5	-4	17	51*	5	.	80*	23*
COc1ccc(-c2oc3c(c2C(=O)OCCCO)C(OCCO)CCC3)cc1 (stereo unspecified)	.	-2	.	2	.	.	.	.
O=C1NC[C@@H](CCCCN2C[C@H](Cc3ccc(O)cc3)N(CCc3ccc(O)cc3)C(=O)C2=O)N(CC2CCCCC2)C1=O	.	-2	.	-6	.	.	.	.
COc1ccc(C2C(C(N)=O)=C(C)Nc3nc(CCCO)nn32)cc1 (stereo unspecified)	-7	-8	2	5	2	.	.	.
CCN(CC)c1ccc(C=C(c2nnnn2-c2ccccc2)c2nnnn2-c2ccccc2)cc1	3	-4	3	27*	-12	2	30*	30*
Cc1c(NC(=S)NC(NC(=O)C(C)(C)C)C(Cl)(Cl)Cl)c(=O)n(-c2ccccc2)n1C (stereo unspecified)	.	-1	-1	25*	-2	-18	1	-1
CN(CC(=O)Nc1ccccc1Cl)C(=O)COC(=O)c1nc(Cl)c(Cl)c(Cl)c1Cl	3	3	15	24*	-14	.	28*	9
CN(C)c1ccc(/C=C/C(=O)c2ccc3c(c2)OCO3)cc1	-7	-7	19	55*	.	.	48*	55*
CCOC(=O)C1(C)CCN1C(=O)c1ccco1 (stereo unspecified)	.	1	.	-1	.	.	.	.
